The text below walks through data of PubChem BioAssay.

Molecules are shown by their SMILES. Activity calls are given as the source filed them. Unless noted, no rule for the calls is given here.

Assay [1] in a line: compounds binding Alexa647 anti-His antibody – biochemical, small-molecule microarray, 635 nm fluorescence, artefact control for SMM control protein annotation, primary screen (AID 1128).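 Also: score merges feature fluorescence with signal-to-noise for each printed compound spot.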 The settings on record: higher = more signal.
The test system of assay [2] is Human papillomavirus type 1a E7 protein (residues 1-88). The assay can be described thus: HPV1a E7 small-molecule binders, primary screen, biochemical, small-molecule microarray, residues 1-88, 635 nm (AID 1129). The note with it: small-molecule microarray binding, fluorescence 635 nm; higher = more signal.
Assay [3] concerns the target Focal adhesion kinase 1 (Homo sapiens) (UniProt Q05397). The assay can be described thus: PTK2 protein binding on printed compound slides – biochemical, small-molecule microarray, 635/667 nm fluorescence, BSA, DTT, primary screen (AID 1130).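 Also: composite of spot emission at 667 nm and signal to noise over triplicate slides.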 The settings on record: 635 nm fluorescence, higher = more signal.
The test system of assay [4] is Fibrinogen (Alexa647-labelled). The assay can be described thus: Alexa647-fibrinogen binding to printed small molecules – biochemical, small-molecule microarray, 635/667 nm fluorescence, artefact control for SMM control-protein annotation, profiling panel (AID 1131).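 Also: z-score merges 667 nm fluorescence with per-spot signal-to-noise over triplicate slides.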 The note with it: fibrinogen-A647 binding fluorescence, higher = more signal.
The target of assay [5] is Follistatin (Homo sapiens) (UniProt P19883). The assay is described as follows: FST protein binding to printed compounds – biochemical, small-molecule microarray, 635/667 nm fluorescence, primary screen (AID 1132). The settings on record: 635 nm fluorescence, higher = more signal.
Assay [6] deals with Fibroblast growth factor 2 (Homo sapiens) (UniProt P09038). The assay can be described thus: basic fibroblast growth factor binding to printed compounds – biochemical, small-molecule microarray, 635/667 nm fluorescence, primary screen (AID 1133). The note with it: FGF2, fluorescence 635/667, higher = more signal.
The nature of assay [7]: JC-1 mitochondrial potential readout, lung cancer cells – cell-based, A549, JC-1 fluorescence, basal, 24 h, 100 nL, profiling panel (AID 1138).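 Also: A549 lung adenocarcinoma cells under basal conditions with no added stimulus; test concentration not given here.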 The settings on record: higher = more signal.
The next assay deals with Lefty1. The assay is described as follows: Lefty1 protein binding to printed compounds – biochemical, small-molecule microarray, 635/667 nm fluorescence, primary screen (AID 1139). The settings on record: fluorescence 635/667, higher = more signal.
Assay [8] deals with wheat germ agglutinin (Triticum aestivum), Alexa647-labelled. The assay can be described thus: Alexa647-WGA lectin binding to printed small molecules – biochemical, small-molecule microarray, 635/667 nm fluorescence, artefact control for SMM control-protein annotation, profiling panel (AID 1140).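 Also: score merges 667 nm feature emission with signal to noise over triplicate slides.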 The settings on record: WGA-A647 binding, 635 nm fluorescence, higher = more signal.

Assay [9] deals with Luciferin 4-monooxygenase (Photinus pyralis) (UniProt P08659). The assay is described as follows: inhibition of purified Photinus pyralis luciferase – biochemical, luminescence, purified enzyme, 2006 set, primary screen (AID 1141).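 Also: cell-free assay with purified firefly luciferase at 100 ng per well in PBS; test concentration not given here.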 The note with it: purified firefly luciferase, SteadyGlo luminescence, 30 min; higher = more signal, called active from +8 up or from −8 down.
The subject of assay [10] is Wnt5a (protein binding on small-molecule microarray). The assay can be described thus: small molecules binding Wnt5a protein – biophysical, small-molecule microarray, 635/667 nm fluorescence, primary screen (AID 1142).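 Also: fluorescence read at 667 nm with signal to noise per printed feature.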 The note with it: 635 nm fluorescence, higher = more signal.
Assay [11] is described as follows: ATP-based viability of Huh7 replicon cells – cell-based, CellTiter-Glo luminescence, basal, 48 h, cytotoxicity control for HCV replication inhibitor project, primary screen (AID 1143).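 Also: Huh7 hepatoma cells carrying a hepatitis C replication reporter with no stimulus; test concentration not given here.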 The settings on record: higher = more signal, called active from +8 up or from −8 down. A general note: In antiviral work, replicon cells carry a viral genome segment that copies itself.

Assay [12] is described as follows: Pseudomonas biofilm growth suppression – PAO1 strain, BacTiter-Glo luminescence, LB-PBS, primary screen (AID 1144). The settings on record: P. aeruginosa PAO1 biofilm, 12 h, higher = more signal.
A short description of assay [13]: basal CRE-LacZ reporter activity in PC12 – cell-based, unstimulated, primary screen (AID 1145). The settings on record: no forskolin, luminescence, 4.5 h, higher = more signal, called active from +8 up or from −8 down.
Assay [14] is described as follows: forskolin-driven CRE-LacZ activity in PC12 – cell-based, CRE-LacZ reporter, forskolin-stimulated, primary screen (AID 1146).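 Also: PC12 cells with 6xCRE LacZ reporter stimulated by forskolin 10 µM; beta-galactosidase reporter signal reflecting CREB driven transcription.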 The note with it: luminescence, 4.5 h, higher = more signal, called active from +8 up or from −8 down.
The target of assay [15] is Streptavidin (Streptomyces avidinii) (UniProt P22629). The assay is described as follows: compounds binding control protein streptavidin – biophysical, small-molecule microarray, 635/667 nm fluorescence, artefact control for SMM compound annotation, primary screen (AID 1147).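 Also: signal reflects streptavidin binding to arrayed compounds as a control protein.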 The note with it: higher = more signal.
Assay [16] in a line: probe aInhba binding on compound microarray – biochemical, small-molecule microarray, 635/667 nm fluorescence, primary screen (AID 1148).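 Also: score merges 667nm spot fluorescence with signal-to-noise for antibody binding to printed compounds.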 The settings on record: higher = more signal.
The target of assay [17] is Torsin-1A (Homo sapiens) (UniProt O14656). The assay can be described thus: TOR1A wild-type binding on microarray – cell lysate, small-molecule microarray, lysate, 635/667 nm, primary screen (AID 1149). The note with it: COS7 hTOR1A-WT lysate, 635 nm fluorescence, higher = more signal.
Assay [18] shares this target. The assay can be described thus: torsin A mutant lysate binding on microarrays – cell lysate, small-molecule microarray, COS7 lysate, 635/667 nm fluorescence, primary screen (AID 1150).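 Also: score pools 667 nm emission and signal to noise measuring lysate protein binding.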 The note with it: COS7 hTOR1A mutant lysate, 635 nm fluorescence, higher = more signal.
Assay [19] deals with Sonic hedgehog protein (Shh). The assay is described as follows: Sonic hedgehog microarray binding compounds – biochemical, small-molecule microarray, 635/667 nm fluorescence, primary screen (AID 1151).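 Also: Shh protein binding to compounds spotted on small-molecule microarray slides; score combines spot fluorescence intensity with signal-to-noise across triplicate slides.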 The settings on record: 635 nm fluorescence, higher = more signal.

Sequence of Follistatin (Homo sapiens) (P19883 whole entry, looked up): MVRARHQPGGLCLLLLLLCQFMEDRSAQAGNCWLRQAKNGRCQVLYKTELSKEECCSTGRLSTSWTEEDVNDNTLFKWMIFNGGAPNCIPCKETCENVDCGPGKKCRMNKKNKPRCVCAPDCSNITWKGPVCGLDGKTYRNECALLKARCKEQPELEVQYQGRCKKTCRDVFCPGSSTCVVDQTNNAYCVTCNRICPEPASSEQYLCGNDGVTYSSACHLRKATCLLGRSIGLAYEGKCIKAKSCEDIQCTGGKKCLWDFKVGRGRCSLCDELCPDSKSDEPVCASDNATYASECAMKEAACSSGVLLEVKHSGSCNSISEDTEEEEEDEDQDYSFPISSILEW
Sequence of Luciferin 4-monooxygenase (Photinus pyralis) (P08659 whole entry, looked up): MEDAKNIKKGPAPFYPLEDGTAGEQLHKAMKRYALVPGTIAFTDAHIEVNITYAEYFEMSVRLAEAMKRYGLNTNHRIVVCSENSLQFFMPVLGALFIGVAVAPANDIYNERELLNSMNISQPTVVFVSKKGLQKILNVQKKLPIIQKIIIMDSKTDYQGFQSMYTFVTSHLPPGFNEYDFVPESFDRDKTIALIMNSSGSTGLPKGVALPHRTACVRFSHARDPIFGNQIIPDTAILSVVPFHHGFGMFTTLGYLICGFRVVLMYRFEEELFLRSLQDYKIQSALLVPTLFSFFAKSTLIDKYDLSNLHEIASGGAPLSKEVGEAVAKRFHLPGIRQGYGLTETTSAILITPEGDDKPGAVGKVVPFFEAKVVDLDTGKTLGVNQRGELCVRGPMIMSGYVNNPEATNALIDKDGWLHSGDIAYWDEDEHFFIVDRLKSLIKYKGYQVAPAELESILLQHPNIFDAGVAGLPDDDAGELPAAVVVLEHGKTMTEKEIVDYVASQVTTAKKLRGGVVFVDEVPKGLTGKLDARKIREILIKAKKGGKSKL
Sequence of Streptavidin (Streptomyces avidinii) (P22629 whole entry, looked up): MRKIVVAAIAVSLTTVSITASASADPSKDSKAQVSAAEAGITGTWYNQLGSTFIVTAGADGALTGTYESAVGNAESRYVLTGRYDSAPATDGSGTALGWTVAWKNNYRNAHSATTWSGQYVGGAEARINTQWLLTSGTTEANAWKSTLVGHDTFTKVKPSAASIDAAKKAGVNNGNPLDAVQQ
Sequence of Fibroblast growth factor 2 (Homo sapiens) (P09038 whole entry, looked up): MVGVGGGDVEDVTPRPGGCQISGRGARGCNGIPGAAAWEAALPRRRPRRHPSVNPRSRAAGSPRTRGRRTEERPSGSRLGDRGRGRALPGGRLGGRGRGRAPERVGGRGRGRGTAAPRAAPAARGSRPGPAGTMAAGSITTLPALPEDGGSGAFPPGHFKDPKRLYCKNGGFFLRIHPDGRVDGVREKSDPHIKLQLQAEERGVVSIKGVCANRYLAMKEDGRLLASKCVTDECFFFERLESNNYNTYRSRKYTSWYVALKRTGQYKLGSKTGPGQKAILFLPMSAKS
Sequence of Torsin-1A (Homo sapiens) (O14656 whole entry, looked up): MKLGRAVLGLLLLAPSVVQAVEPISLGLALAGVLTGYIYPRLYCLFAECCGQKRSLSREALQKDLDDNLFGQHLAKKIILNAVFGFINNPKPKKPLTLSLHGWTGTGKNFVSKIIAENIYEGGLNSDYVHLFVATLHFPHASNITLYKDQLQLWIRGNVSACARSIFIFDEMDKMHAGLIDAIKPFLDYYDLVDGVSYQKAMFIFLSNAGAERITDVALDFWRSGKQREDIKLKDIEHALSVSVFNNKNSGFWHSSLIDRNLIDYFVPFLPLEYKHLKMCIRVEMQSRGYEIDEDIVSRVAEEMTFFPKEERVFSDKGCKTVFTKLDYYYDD
Sequence of Focal adhesion kinase 1 (Homo sapiens) (Q05397 whole entry, looked up): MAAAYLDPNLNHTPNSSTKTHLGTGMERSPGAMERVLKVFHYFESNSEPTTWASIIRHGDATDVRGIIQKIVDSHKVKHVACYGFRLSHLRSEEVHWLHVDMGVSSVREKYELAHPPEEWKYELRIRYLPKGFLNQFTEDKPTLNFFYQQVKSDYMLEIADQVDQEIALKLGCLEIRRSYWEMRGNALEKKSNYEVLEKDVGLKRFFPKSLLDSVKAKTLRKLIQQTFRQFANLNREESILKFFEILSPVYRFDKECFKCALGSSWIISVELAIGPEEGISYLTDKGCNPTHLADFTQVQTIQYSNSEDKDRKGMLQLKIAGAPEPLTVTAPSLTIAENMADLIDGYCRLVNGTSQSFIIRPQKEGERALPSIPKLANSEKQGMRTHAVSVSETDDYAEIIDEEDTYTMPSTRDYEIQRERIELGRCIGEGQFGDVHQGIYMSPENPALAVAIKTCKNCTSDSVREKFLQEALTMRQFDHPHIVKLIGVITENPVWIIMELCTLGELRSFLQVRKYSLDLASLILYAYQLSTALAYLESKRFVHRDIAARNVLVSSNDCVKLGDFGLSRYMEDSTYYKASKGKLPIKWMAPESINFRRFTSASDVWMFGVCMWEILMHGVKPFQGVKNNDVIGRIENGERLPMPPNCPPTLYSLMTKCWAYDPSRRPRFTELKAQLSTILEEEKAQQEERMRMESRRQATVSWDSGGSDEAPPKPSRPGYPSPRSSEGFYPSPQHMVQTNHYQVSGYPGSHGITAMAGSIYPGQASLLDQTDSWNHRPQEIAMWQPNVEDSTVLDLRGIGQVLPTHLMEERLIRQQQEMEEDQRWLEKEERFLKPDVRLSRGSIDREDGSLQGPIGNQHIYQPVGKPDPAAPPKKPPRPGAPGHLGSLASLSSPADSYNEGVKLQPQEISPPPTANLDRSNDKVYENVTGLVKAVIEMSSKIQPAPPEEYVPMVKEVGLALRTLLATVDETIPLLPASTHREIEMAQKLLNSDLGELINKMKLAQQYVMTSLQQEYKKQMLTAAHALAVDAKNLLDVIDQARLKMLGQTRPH

Turning to `N#Cc1ccc(NN2C(C(O)C3CCCCC3)C=CC3C(=O)N(c4ccccc4)C(=O)C32)cc1` (stereo not given), the composite z-score in [1] is 0.422; in assay [2], 1.27; in assay [3] it was 0.533; in assay [4] it was 1.03; in [5], 1.27; in assay [6] it was -0.252. The composite z-score in the assay with Lefty1 stood at 0.058; in assay [8], 0.847; in assay [10] it was 0.4; in assay [15] it was 1.75; in assay [16], 0.134; with Torsin-1A (Homo sapiens) [17], 0.439. Besides, the composite z-score with Torsin-1A (Homo sapiens) [18] was 0.361; in [19], -0.81. Moreover, the z-score is -0.309 in [7]; -0.394 (inactive) in assay [9]; 0.124 (inactive) in assay [11]; -0.984 (inactive) in [12]; 0.808 (inactive) in assay [13]; 1.47 (inactive) in assay [14].
For the compound `CCC(CC)C(O)C1C=CC2C(=O)N(c3ccccc3)C(=O)C2N1Nc1ccc(C#N)cc1` (stereo not given), the composite z-score in assay [1] is 1.74; in [2] it was 1.27; in assay [3] it was 0.813; in assay [4], 0.991; in assay [5], 0.816; in [6], -0.177. In addition, the composite z-score in the assay on Lefty1 turned out to be 0.0695; in [8], 1.21; in assay [10], 0.658; in assay [15], 1.24; in assay [16], 0.75; in the assay with Torsin-1A (Homo sapiens) [17] it was 0.223. Besides, the composite z-score with Torsin-1A (Homo sapiens) [18] was 0.775; in [19] it was -0.41. The z-score in assay [7] is -0.111; in [9], -0.27 (inactive); in assay [11], 0.625 (inactive); in assay [12] it was -0.939 (inactive); in assay [13], 1.01 (inactive); in assay [14], 0.435 (inactive).
Regarding `CC1=C2[C@@H](CCc3ccccc3)OB(O)C[C@@H]2n2c(=O)n(-c3ccccc3)c(=O)n2C1`, the composite z-score in [1] came to 0.324; in assay [2], 0.479; in [3], 0.233; in assay [4], 0.923; in assay [5], 0.794; in assay [6] it was 0.618. Also, the composite z-score in the assay with Lefty1 was 0.897; in [8], 0.0099; in assay [10], 0.207; in [15], 0.156; in [16] it was -0.0405; with Torsin-1A (Homo sapiens) [17] it was 0.0316. The composite z-score was 0.111 in the assay with Torsin-1A (Homo sapiens) [18] and 0.724 in assay [19]. The z-score was 0.235 in [7]; -0.85 (inactive) in [9]; -0.382 (inactive) in assay [11]; 0.909 (inactive) in [12]; 0.402 (inactive) in [13]; -0.826 (inactive) in assay [14].
With `CN1C=C(C(=O)OCCS(C)(=O)=O)C(C(=O)OCCS(C)(=O)=O)=CC(CCCO)=CC1C1CC1` (stereo not given), the composite z-score was 0.464 in assay [1]; -0.202 in [2]; 0.686 in assay [3]; 0.901 in [4]; 0.186 in assay [5]; -0.275 in assay [6]. For the same compound, the composite z-score in the assay with Lefty1 is 0.889; in assay [8], 0.288; in assay [10], -0.102; in assay [15] it was 0.207; in assay [16], -0.128; with Torsin-1A (Homo sapiens) [17], -0.0089. Also, the figures for the composite z-score (with Torsin-1A (Homo sapiens) [18]; in [19]) were 0.344 and 0.501, respectively. Besides, the z-score was 0.664 in assay [7]; -0.0115 (inactive) in assay [9]; -0.134 (inactive) in assay [11]; -0.483 (inactive) in assay [12]; -0.844 (inactive) in assay [13]; -0.657 (inactive) in assay [14].
